Hits are enriched below; roughly 4.5% of the tested compounds scored in any of these assays.
Rpn11 block: Rpn11 (PSMD14) deubiquitinase inhibitors, primary screen, biochemical, fluorescence polarization, uHTS; human 26S proteasome, Ub4-pepOG fluorescence polarization; 20S core pre-blocked with epoxomicin; inhibition, % at 20 µM; 360,000 compounds, 0.59% hits;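 active = inhibition at 20 µM, scaled to each plate's controls, above about 33%, limit read from the data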
ZTA DNA inh: counter-screen for EBNA-1 inhibitors: inhibitors of Epstein-Barr virus ZTA; P03206; ZTA-DNA binding, fluorescence polarization; inhibition, % at 11 µM; 320,000 compounds, 0.15% hits; AID 2234; in the data active = inhibition above about 33%
Target sequence (P03206 whole entry, looked up): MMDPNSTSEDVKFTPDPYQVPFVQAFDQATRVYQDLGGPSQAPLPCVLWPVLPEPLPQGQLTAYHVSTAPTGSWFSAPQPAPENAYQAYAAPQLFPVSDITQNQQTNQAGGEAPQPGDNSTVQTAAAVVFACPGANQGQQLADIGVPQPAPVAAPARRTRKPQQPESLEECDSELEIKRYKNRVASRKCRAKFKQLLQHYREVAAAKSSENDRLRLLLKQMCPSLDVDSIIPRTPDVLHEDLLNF
TPT1 inh: Candida albicans TPT1 enzyme inhibitors, primary screen, biochemical, fluorescence polarization. recombinant caTPT1, FP RNA substrate dephosphorylation. inhibition, % at 5 µM. 300,000 compounds, 0.81% hits. AID 1962, 2009;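 active = inhibition above the mean of all tested compounds plus 3 SD, set per screening campaign, cut at about 24% in these data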
NR3A LBD binder: binders of NR3A ligand-binding domain, primary screen, biophysical, differential scanning fluorimetry, uHTS; NR3A LBD differential scanning fluorimetry, Tm shift; 0% = protein alone, 100% = glycine-bound protein; 340,000 compounds, 2.5% hits; Tm shift relative to glycine control, % at 25 µM; Glutamate receptor ionotropic, NMDA 3A (GRIN3A) ligand-binding domain;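 active = melting temperature shift of at least 10% of the positive control shift, at one fixed dose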
EBNA-1 inhibitor: EBNA-1 DNA-binding inhibitors, primary screen, biochemical, fluorescence polarization. inhibition, % at 14.8 µM. 300,000 compounds, 0.34% hits; in the data active = inhibition above about 28%
dFosB act: activators of delta FosB homodimer, primary screen, biochemical, fluorescence polarization, TAMRA-CDK5 oligo, single point | Protein FosB (Mus musculus), P13346 | activation, % at 25 µM | purified delta FosB; percent of positive-control signal above neutral wells | 340,000 compounds, 0.99% hits;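 active = mean activation above about 17%, with every replicate also reaching it, limit read from the data, passing the limit was not always enough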
Target sequence (P13346 whole entry, looked up): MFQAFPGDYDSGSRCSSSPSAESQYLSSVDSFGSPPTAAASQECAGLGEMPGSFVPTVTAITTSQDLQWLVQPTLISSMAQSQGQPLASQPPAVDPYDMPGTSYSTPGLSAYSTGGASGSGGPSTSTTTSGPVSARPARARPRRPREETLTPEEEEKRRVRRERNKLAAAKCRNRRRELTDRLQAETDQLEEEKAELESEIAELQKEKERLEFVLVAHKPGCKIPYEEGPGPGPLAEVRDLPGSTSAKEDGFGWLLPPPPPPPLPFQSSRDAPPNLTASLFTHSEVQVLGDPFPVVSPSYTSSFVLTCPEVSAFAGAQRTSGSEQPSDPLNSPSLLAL
Large screens that a line does not name were inactive.

O=C(NCc1ccc2c(c1)OCO2)c1cc(-c2cc(Cl)ccc2O)n[nH]1	NR3A LBD binder 11.2, dFosB act inconclusive
NS(=O)(=O)c1ccc(N/N=C/c2ccc(O)c(O)c2O)c([N+](=O)[O-])c1	none (no result: ZTA DNA inh, TPT1 inh, EBNA-1 inhibitor)
CCN(C(=O)COC(=O)/C=C/c1cccc([N+](=O)[O-])c1)c1c(N)n(Cc2ccccc2)c(=O)[nH]c1=O	none (no result: TPT1 inh, EBNA-1 inhibitor)
CCOc1cc(/C=C2/NC(=O)N(Cc3ccccc3F)C2=O)ccc1O	NR3A LBD binder 30
COc1ccc(/C=C/C(=O)Nc2cc(F)ccc2C)cc1S(=O)(=O)N1CCOCC1	none
COc1cccc(/C=N/NC(=O)c2nnn(-c3nonc3N)c2CN(C)c2ccccc2)c1	NR3A LBD binder 19.5
CC1=C(C(=O)N2CCOCC2)CC(CC(=O)NC2CCCC2)C(=O)N1Cc1ccccc1 (stereo not given)	none (no result: ZTA DNA inh, TPT1 inh, NR3A LBD binder, EBNA-1 inhibitor, dFosB act)
Cc1ccc(NC(=O)CC(=O)c2ccccc2)cc1C	none
Cc1ccc(NC(=S)Nc2nc(CC(=O)Nc3ccccc3)cs2)cc1	NR3A LBD binder 17
COc1ccc(S(=O)(=O)N2CCOCC2)cc1NC(=O)CSc1nnc2n1CCCCC2	none (no result: ZTA DNA inh, TPT1 inh, EBNA-1 inhibitor)
CCCn1c(CN(Cc2ccccc2)Cc2ccccc2)nc2c1c(=O)n(C)c(=O)n2C	NR3A LBD binder 14
COc1cccc(C2C3=C(N=c4s/c(=C\c5cccc(O)c5)c(=O)n42)c2ccccc2CC3)c1OC (stereo not given)	NR3A LBD binder 31
Cn1nc(C(=O)Nc2ccc(-n3cnnn3)cc2)c2ccccc2c1=O	none (no result: ZTA DNA inh, TPT1 inh, EBNA-1 inhibitor)
O=C(O)c1ccccc1C(=O)OC1CCCC2CCCC21 (stereo not given)	none (no result: ZTA DNA inh, TPT1 inh, EBNA-1 inhibitor)
CC(C)N(C(=O)NC(=O)Nc1ccc(S(=O)(=O)N2CCCC2)cc1)S(C)(=O)=O	none
COc1ccccc1CNC(=O)Cn1ccsc1=N	none
O=C(Nc1ccc2c(c1)OCO2)Nc1ccc(F)cc1F	dFosB act inconclusive
CCOc1c(CNCCCSc2nc(C)cc(C)n2)cccc1OC	none
COc1ccc(NC(=O)CSc2nc3ccc(OC)cc3[nH]2)cc1	none
Cc1cc(-c2nnc(SCCC(=O)Nc3ccccc3)o2)no1	none (no result: ZTA DNA inh, TPT1 inh, EBNA-1 inhibitor)
c1ccc(-c2cc(-c3nc4ccccc4[nH]3)c3ccccc3n2)cc1	NR3A LBD binder 22.2
N#CCC(=O)Nc1ccc(C(=O)OCC(=O)Nc2ccc3ccccc3c2)cc1	NR3A LBD binder 29.6 (no result: TPT1 inh, EBNA-1 inhibitor)
CN(C)c1ccc(C=c2c3ccccc3n3c2cc(-c2ccccc2)[n+]3C)cc1	Rpn11 block 46.5, dFosB act 100.1 (no result: ZTA DNA inh, TPT1 inh, EBNA-1 inhibitor)
Cn1c(SCC(=O)Nc2cc(Cl)cc(Cl)c2)nnc1-c1ccc2nonc2c1	NR3A LBD binder 45 (no result: dFosB act)
COCc1cc(=O)[nH]c(Nc2nc(C)c3cc(OC)ccc3n2)n1	none (no result: Rpn11 block, NR3A LBD binder, dFosB act)
C=CCNC(=S)NC(=O)c1oc2ccccc2c1C	none
O=C(Nc1ccccc1)Nc1ccc(Br)c(Cl)c1	NR3A LBD binder 30
Cn1cccc1CC(=O)N/N=C\c1c2ccccc2cc2ccccc12	none
O=C(Nc1cccc(NC(=O)c2ccc3c(c2)OCO3)c1)c1ccccc1	dFosB act inconclusive
Cc1noc(C)c1COc1ccc(C(=O)NCCc2ccc(F)cc2)cc1	none (no result: TPT1 inh, EBNA-1 inhibitor)
N=c1c2ccccc2nc2n1CCCCCCCCCCC2	none
O=C(Nc1nc2cc3c(cc2s1)OCCO3)C1=COCCO1	NR3A LBD binder 11
CCCCCCCCCCOC(=O)Cn1c(COc2ccccc2C)[n+](C)c2ccccc21	NR3A LBD binder 31.0, dFosB act 37.4
COc1ccc(CNC(=O)CN(C(=O)CCC(=O)Nc2ccccn2)c2ccc(C)cc2)cc1	none
C(=N\Nc1nc2ccccc2[nH]1)/c1ccccc1	none
CNC(=O)c1ccccc1S(=O)(=O)c1ccccc1C#N	NR3A LBD binder 10.8
COC(=O)c1ccc2c(c1)N(C)S(=O)(=O)c1cnc(SCC(=O)C(C)(C)C)nc1-2	NR3A LBD binder 11 (no result: dFosB act)
COc1ccc(Nc2nc(-c3ccccc3)c(C(=O)Nc3cccnc3)s2)cc1	NR3A LBD binder 19
COc1ccc(Cl)cc1NC(=S)NCCC(c1ccccc1)c1ccccc1	NR3A LBD binder 18
Cc1nc(NC(=O)COC(=O)C2CC2C)c(Cl)cc1Cl (stereo not given)	none (no result: ZTA DNA inh, TPT1 inh, EBNA-1 inhibitor)
CN(CCc1ccccc1)C(=O)c1ccc(NC(=O)Cc2ccc(NC(=O)C3CCCN(C(=O)CCc4ccccc4)C3)cc2)cc1 (stereo not given)	NR3A LBD binder 11.4 (no result: ZTA DNA inh, TPT1 inh, EBNA-1 inhibitor)
COc1ccc(CN(CC(=O)NC2CCCC2)C(=O)CN2C(=O)COc3ccccc32)cc1	none
CC(C)c1ncc(CO)n1Cc1c(Cl)cccc1Cl	none (no result: ZTA DNA inh, TPT1 inh, NR3A LBD binder, EBNA-1 inhibitor, dFosB act)
Cc1ccc(OCC(O)CNS(=O)(=O)c2ccccc2C(=O)O)cc1 (stereo not given)	NR3A LBD binder 13
O=C1C=CC2(O[C@H](c3ccccc3)[C@@H](c3ccccc3)O2)[C@H](Sc2ccccc2O)C1	none (no result: ZTA DNA inh, TPT1 inh, EBNA-1 inhibitor)
COc1cc(SC)ccc1C(=O)NCCOc1ccc(C)c(C)c1	NR3A LBD binder 16
CC1Cc2nc(SCC(=O)NCC3CCCO3)n(-c3ccccc3)c(=O)c2S1 (stereo not given)	none (no result: ZTA DNA inh, TPT1 inh, NR3A LBD binder, EBNA-1 inhibitor, dFosB act)
CC1CCc2c(sc(/N=C/c3ccco3)c2C(N)=O)C1 (stereo not given)	none
Cc1cc(O)ccc1Nc1nc(-c2cccnc2)cs1	none (no result: ZTA DNA inh, TPT1 inh, EBNA-1 inhibitor)
Nc1nc2c(-c3ccc(Br)cc3)nnn2c2ccccc12	NR3A LBD binder 37.2
Cc1ccc(CNC(=O)C(=O)NCC2OCCN2S(=O)(=O)c2ccc(Cl)cc2)cc1 (stereo not given)	none
CCOc1cc(S(=O)(=O)Nc2ccc(Cl)cn2)ccc1F	NR3A LBD binder 11
CCOC(=O)c1c(N)sc(C(=O)N(C)C)c1C	NR3A LBD binder 11
COc1ccc(NC(=O)c2ccc3[nH]c(C)c(C)c3c2)c(OC)c1	NR3A LBD binder 14.8
CN(CCc1ccccn1)C(=O)CCC1CCCN(C(=O)c2c3c(nn2C)CCCC3)C1 (stereo not given)	none
O=C(N/N=C/c1c[nH]c2ccccc12)c1[nH]c2ccc(Br)cc2c1-c1ccccc1	NR3A LBD binder 27, dFosB act inconclusive (no result: ZTA DNA inh, TPT1 inh, EBNA-1 inhibitor)
Cc1ccc(NC(=S)Nc2cccc3ccccc23)cc1F	NR3A LBD binder 16.1
COCc1cc(C)nc(OCC(=O)N/N=C/c2ccc(-c3cc([N+](=O)[O-])ccc3C)o2)c1C#N	none
O=C(O)c1cc(NC(=O)c2ccc3c(c2)C(=O)N(Cc2ccccc2)C3=O)cc(C(=O)O)c1	NR3A LBD binder 14
O=C(CCCc1c[nH]c2ccccc12)Nc1ccc2ccccc2c1	NR3A LBD binder 23.6
Cc1cc(C)nc(NS(=O)(=O)c2ccc(NS(=O)(=O)c3ccccc3)cc2)n1	none
CC(=O)c1ccc(NC(=S)NC(C)c2ccc(Cl)cc2Cl)cc1 (stereo not given)	NR3A LBD binder 22
CCN(C(=O)COC(=O)/C=C/c1ccc2c(c1)OCO2)c1c(N)n(Cc2ccccc2)c(=O)[nH]c1=O	dFosB act 164 (no result: ZTA DNA inh, TPT1 inh, EBNA-1 inhibitor)

Screens as filed in PubChem.
